Measurements published in PubChem BioAssay (NCI).
The panel holds about 83,000 compounds, 20% with a hit somewhere; the sample as a whole holds those more often.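 Growth was measured after 48 h exposure to one concentration of compound in 96-well plates. Values under 10 count as active.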 The source made the active and inactive calls.

Key:
Experiment in all cases: NCI-60 one-dose screen, 48 h (100 = growth as untreated, 0 = no growth, -100 = all killed)
HCT-15 colon = conditions: 10 µM unless noted
HT29 colon = conditions: 10 µM unless noted
SNB-75 CNS = conditions: 10 µM unless noted
SNB-19 CNS = conditions: 10 µM unless noted
U251 CNS = conditions: 10 µM unless noted
PC-3 prostate = conditions: 10 µM unless noted
SK-MEL-5 melanoma = conditions: 10 µM unless noted
UACC-62 melanoma = conditions: 10 µM unless noted
LOX IMVI melanoma = conditions: 10 µM unless noted
SK-MEL-28 melanoma = conditions: 10 µM unless noted
EKVX NSCLC = conditions: 10 µM unless noted
SN12C renal = conditions: 10 µM unless noted
UO-31 renal = conditions: 10 µM unless noted
TK-10 renal = conditions: 10 µM unless noted
ACHN renal = conditions: 10 µM unless noted
CAKI-1 renal = conditions: 10 µM
CCRF-CEM leukemia = conditions: 10 µM unless noted
MOLT-4 leukemia = conditions: 10 µM unless noted
A498 renal = conditions: 10 µM unless noted
SK-MEL-2 melanoma = conditions: 10 µM unless noted

Measured: growth

CN1CCN(c2nc(-c3csc(-c4ccncc4)n3)cc3ccccc23)CC1
inactive: HCT-15 colon 17% | HT29 colon 26.5% | SNB-75 CNS 62.5% | SNB-19 CNS 77.6% | U251 CNS 49.1% | PC-3 prostate 59.8% | SK-MEL-5 melanoma 70.4% | UACC-62 melanoma 26.6% | LOX IMVI melanoma 11.4% | SK-MEL-28 melanoma 28.8% | EKVX NSCLC 73.5% | SN12C renal 70.4% | UO-31 renal 71.4% | TK-10 renal 75.9% | ACHN renal 54.7% | CAKI-1 renal 58.7% | CCRF-CEM leukemia 26.5% | MOLT-4 leukemia 40.6%

O=C1Nc2cc(OC(F)(F)F)ccc2Oc2ccc(-c3ccnc(N4CC[C@H](O)C4)c3)cc21
inactive: SNB-19 CNS 35.9% | PC-3 prostate 15% | UACC-62 melanoma 28.8% | SK-MEL-28 melanoma 24.6% | EKVX NSCLC 45.9% | UO-31 renal 24% | TK-10 renal 75.6% | ACHN renal 25.1% | CAKI-1 renal 23.9% | CCRF-CEM leukemia 12.6% | MOLT-4 leukemia 11.3%
active: HCT-15 colon -30.6% | HT29 colon -58.7% | SNB-75 CNS -6% | U251 CNS 4.76% | SK-MEL-5 melanoma -58.4% | LOX IMVI melanoma 3.23% | SN12C renal 7.37%

Cc1cn(-c2cc(NC(=O)c3cncc(C#Cc4cnc5ccc(OCCCS(C)(=O)=O)nn45)c3)cc(C(F)(F)F)c2)cn1
inactive: HCT-15 colon 37.8% | HT29 colon 16.1% | SNB-75 CNS 13.6% | SNB-19 CNS 18.8% | U251 CNS 26.8% | PC-3 prostate 52.8% | UACC-62 melanoma 21.4% | SK-MEL-28 melanoma 31.5% | EKVX NSCLC 16% | SN12C renal 16.7% | UO-31 renal 38.3% | TK-10 renal 33.8% | ACHN renal 56.2% | CAKI-1 renal 37.4%
active: SK-MEL-5 melanoma 2.76% | LOX IMVI melanoma 9.26% | CCRF-CEM leukemia 6.72% | MOLT-4 leukemia 9.79%

Clc1ccc(-c2csc(Nc3cccc(Nc4csc(-c5ccc(Cl)cc5)n4)c3)n2)cc1
inactive: HCT-15 colon 56.5% | HT29 colon 88.1% | SNB-75 CNS 96.8% | SNB-19 CNS 85.5% | U251 CNS 85.4% | PC-3 prostate 74.1% | SK-MEL-5 melanoma 96.2% | UACC-62 melanoma 76% | LOX IMVI melanoma 63.8% | SK-MEL-28 melanoma 92.7% | EKVX NSCLC 61.8% | SN12C renal 63.1% | TK-10 renal 98.2% | ACHN renal 54.3% | CAKI-1 renal 51.9% | A498 renal 67.8% | CCRF-CEM leukemia 94.1% | MOLT-4 leukemia 60.7%

O=C(COc1ccc(C2SCC(=O)N2c2ccc(F)cc2)cc1)c1ccccc1 (stereo not given)
inactive: HCT-15 colon 95.7% | HT29 colon 109% | SNB-75 CNS 83.1% | SNB-19 CNS 91.5% | U251 CNS 101% | PC-3 prostate 79.2% | SK-MEL-5 melanoma 97.7% | UACC-62 melanoma 61.4% | LOX IMVI melanoma 87.6% | SK-MEL-28 melanoma 102% | EKVX NSCLC 86.9% | SN12C renal 97.1% | UO-31 renal 78.6% | TK-10 renal 131% | ACHN renal 95.6% | CAKI-1 renal 66% | CCRF-CEM leukemia 95.8% | MOLT-4 leukemia 92.5%

CC(=O)Nc1cccc(-n2cnc3cc(-c4ccc(O)cc4)ccc32)c1
active: SNB-75 CNS -31.7%
inactive: HCT-15 colon 24.8% | HT29 colon 28.2% | SNB-19 CNS 33.4% | U251 CNS 23.1% | PC-3 prostate 35.7% | SK-MEL-5 melanoma 28.3% | UACC-62 melanoma 36.5% | LOX IMVI melanoma 36.6% | SK-MEL-28 melanoma 78% | EKVX NSCLC 56.6% | SN12C renal 38.1% | UO-31 renal 28.1% | TK-10 renal 72.6% | ACHN renal 33% | CAKI-1 renal 23.3% | CCRF-CEM leukemia 23.6% | MOLT-4 leukemia 21.5%

COc1cc(OC)c(S(N)(=O)=O)cc1C(=O)/C=C/c1ccccc1
active: LOX IMVI melanoma 3.55%
inactive: HCT-15 colon 11.3% | HT29 colon 25.3% | SNB-75 CNS 77.4% | SNB-19 CNS 47.5% | U251 CNS 28.5% | PC-3 prostate 32.9% | SK-MEL-5 melanoma 23.2% | UACC-62 melanoma 42.8% | SK-MEL-28 melanoma 58% | EKVX NSCLC 77.2% | SN12C renal 11.3% | UO-31 renal 33.8% | TK-10 renal 19.9% | ACHN renal 27.7% | CAKI-1 renal 30.2% | CCRF-CEM leukemia 15.1% | MOLT-4 leukemia 29.2%

CN1C(=O)/C(=C/C=C/c2ccco2)SC1=S
inactive: HCT-15 colon 63.5% | HT29 colon 90.9% | SNB-75 CNS 92.6% | SNB-19 CNS 88.5% | U251 CNS 66.8% | PC-3 prostate 80% | SK-MEL-5 melanoma 40% | UACC-62 melanoma 77.2% | LOX IMVI melanoma 75.5% | SK-MEL-28 melanoma 83.9% | EKVX NSCLC 87.2% | SN12C renal 84.6% | UO-31 renal 58.3% | TK-10 renal 113% | ACHN renal 75.7% | CAKI-1 renal 95.2% | CCRF-CEM leukemia 60.8% | MOLT-4 leukemia 90.3%

Cc1ccccc1NC1CC(=O)N(c2ccc(Cl)cc2Cl)C1=O (stereo not given)
inactive: HCT-15 colon 101% | HT29 colon 104% | SNB-75 CNS 90.9% | SNB-19 CNS 95.6% | U251 CNS 99.5% | PC-3 prostate 97.2% | SK-MEL-5 melanoma 94.4% | UACC-62 melanoma 99.8% | LOX IMVI melanoma 94.4% | SK-MEL-28 melanoma 105% | EKVX NSCLC 96.7% | SN12C renal 103% | UO-31 renal 92.3% | TK-10 renal 99.3% | ACHN renal 104% | CAKI-1 renal 89.9% | CCRF-CEM leukemia 112% | MOLT-4 leukemia 117%

N#C/C(=C\c1ccc(-c2ccc(F)cc2)o1)C(=O)Nc1ncc(Cc2ccc(Cl)cc2Cl)s1
active: HCT-15 colon -31.7% | HT29 colon 6.93% | SNB-19 CNS -12.9% | PC-3 prostate 1.25% | LOX IMVI melanoma -85.6% | EKVX NSCLC 9.87% | SN12C renal -37.5% | UO-31 renal 2.72% | TK-10 renal -4.43% | ACHN renal 8.96% | CCRF-CEM leukemia 4.62%
inactive: SNB-75 CNS 58.3% | U251 CNS 21.9% | SK-MEL-5 melanoma 27.4% | UACC-62 melanoma 15.9% | SK-MEL-28 melanoma 39.5% | CAKI-1 renal 14.2% | MOLT-4 leukemia 30.8%

CC(=O)Oc1ccc(CCN2C(=O)CSC2=S)cc1
inactive: HCT-15 colon 62.3% | HT29 colon 107% | SNB-75 CNS 103% | SNB-19 CNS 94.9% | U251 CNS 104% | PC-3 prostate 78.2% | SK-MEL-5 melanoma 86% | UACC-62 melanoma 85.7% | LOX IMVI melanoma 41.6% | SK-MEL-28 melanoma 90.6% | EKVX NSCLC 97.3% | SN12C renal 69% | UO-31 renal 76.8% | TK-10 renal 57.9% | ACHN renal 93.6% | CAKI-1 renal 81.6% | CCRF-CEM leukemia 57.9% | MOLT-4 leukemia 88.2%

CCOC(=O)c1c(Nc2ccccc2)nn2c(-c3ccc(OC)c(OC)c3)ccnc12
inactive: HCT-15 colon 18.4% | HT29 colon 62.3% | SNB-75 CNS 68.7% | SNB-19 CNS 80.1% | U251 CNS 60.6% | PC-3 prostate 39.1% | SK-MEL-5 melanoma 32.4% | UACC-62 melanoma 77.1% | LOX IMVI melanoma 37.6% | SK-MEL-28 melanoma 65.8% | EKVX NSCLC 77.1% | SN12C renal 67.9% | UO-31 renal 42.9% | TK-10 renal 80.6% | ACHN renal 54.8% | CAKI-1 renal 44.4% | CCRF-CEM leukemia 30.9% | MOLT-4 leukemia 36.5%

CCc1ccc(NC(=O)N[C@@H](Cc2cc(F)cc(F)c2)C(=O)N[C@@H]2C(=O)N3CCC[C@H]3C(=O)N3CCO[C@H](C)[C@H]3C(=O)N[C@@H](CO)C(=O)N3C[C@H](C)C[C@H]3C(=O)O[C@H]2C)c(F)c1
active: SK-MEL-5 melanoma -2.9%
inactive: HCT-15 colon 15.8% | HT29 colon 30.5% | SNB-75 CNS 20.3% | SNB-19 CNS 26.9% | U251 CNS 29% | PC-3 prostate 17.3% | UACC-62 melanoma 26.3% | LOX IMVI melanoma 20.4% | SK-MEL-28 melanoma 43.4% | EKVX NSCLC 28.4% | SN12C renal 22.5% | UO-31 renal 36.4% | TK-10 renal 55.9% | ACHN renal 34.7% | CAKI-1 renal 20.3% | CCRF-CEM leukemia 35% | MOLT-4 leukemia 43.3%

Clc1ccc(-c2nc3ccc(/C(=N\N=C\c4ccccc4)c4ccccc4)cc3[nH]2)cc1
inactive: HCT-15 colon 72% | HT29 colon 71.7% | SNB-75 CNS 113% | SNB-19 CNS 93.8% | U251 CNS 88.4% | PC-3 prostate 62.2% | UACC-62 melanoma 88.8% | LOX IMVI melanoma 84.6% | SK-MEL-28 melanoma 90.6% | SK-MEL-2 melanoma 96.1% | EKVX NSCLC 93.4% | SN12C renal 93.4% | TK-10 renal 95.9% | ACHN renal 92.1% | CAKI-1 renal 77.2% | A498 renal 65.7% | CCRF-CEM leukemia 71% | MOLT-4 leukemia 59.3%

Cc1ccc(/C=C/CC(=O)Nc2ccc(C(=O)Nc3ccc(F)cc3N)cc2)cn1
inactive: HCT-15 colon 79.5% | HT29 colon 36.1% | SNB-75 CNS 74.8% | SNB-19 CNS 73.7% | U251 CNS 61.1% | PC-3 prostate 53% | UACC-62 melanoma 51.3% | LOX IMVI melanoma 49.3% | SK-MEL-28 melanoma 55.6% | SK-MEL-2 melanoma 60.7% | EKVX NSCLC 63.4% | SN12C renal 73.5% | UO-31 renal 58.9% | TK-10 renal 34.9% | ACHN renal 80.8% | CAKI-1 renal 57.2% | A498 renal 38.9% | CCRF-CEM leukemia 23.3% | MOLT-4 leukemia 45.1%

C#C[C@]1(O)CC[C@H]2[C@@H]3CC=C4c5sc(Nc6cccc(Cl)n6)nc5CC[C@]4(C)[C@H]3CC[C@@]21C
inactive: SN12C renal 40% | TK-10 renal 33.2% | ACHN renal 16.4%
active: HCT-15 colon -66.9% | HT29 colon 3.69% | SNB-75 CNS -25% | SNB-19 CNS -1.43% | U251 CNS 4.83% | PC-3 prostate 4.35% | SK-MEL-5 melanoma -90.7% | UACC-62 melanoma -14.4% | SK-MEL-28 melanoma -59.9% | SK-MEL-2 melanoma -24.9% | EKVX NSCLC 1.89% | UO-31 renal -37.8% | CAKI-1 renal -40.6% | A498 renal -62.6% | CCRF-CEM leukemia 5.11% | MOLT-4 leukemia -15.9%
